# ± gives the uncertainty stated by the source.
# Tested on: human primary fetal neurons
# Assay: surviving MAP-2+ neurons after FeSO4 challenge with drug pre-treatment, relative to untreated control (% of untreated control); higher = more neuroprotection against iron toxicity
# Settings: 10 µM; FeSO4 concentration 25-50 µM; 24 h
# Protocol: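 Human fetal primary neurons (96-well, AIM-V serum-free medium) were pre-treated for 1 h with each NINDS Custom Collection II drug at 10 µM, then challenged with FeSO4 (25 or 50 µM). After 24 h they were fixed, stained with anti-MAP-2 and counted by automated imaging (ImageXpress/MetaXpress). MAP-2+ neuron counts were normalised to untreated control wells (100%); values are the mean of 1-4 independent experiments, each in quadruplicate.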
row,SMILES,surviving MAP-2+ neurons
1,Cc1ccc(O)cc1.Cc1cccc(O)c1.Cc1ccccc1O,6.04 ± 1.1
2,CN(C)CCOC(c1ccccc1)c1ccccc1.Cn1c(=O)c2[nH]c(Cl)nc2n(C)c1=O,36.5 ± 5.3
